This note sets out measurements from PubChem BioAssay (NCI).

Structures are written as SMILES. “And” between values parts separate entries of the source, which are not always exact repeats. Identical values can stand only once. The panel holds about 83,000 compounds, 20% with a hit somewhere; the sample as a whole holds those more often.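 96-well plates, one dose, 48 hours. Percent growth reported; active if below 10.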 The source made the active and inactive calls.

For this experiment, the system named is HL-60(TB) leukemia. As to the kind of experiment: NCI-60 one-dose screen, 48 h (100 = growth as untreated, 0 = no growth, -100 = all killed). Particulars: 10 µM unless noted.
With `Nc1nc(N)nc(N2CCCCC2)n1`, the growth was 97.9% (inactive).
The figure for `CCN(CC)CCCC(C)Nc1c2ccc(Cl)cc2nc2ccc(O)cc12` (centres undefined) is 45.7% (inactive).
The figure for `CC(=O)[C@H]1CCC/C=C/[C@@H]2C[C@H](O)C[C@H]2[C@H](O)/C=C/C(=O)O1` is -54.4% (active); for `COc1ccc2c(c1)C(=O)c1c-2c(OCCN(C)C)nc2cc(OC)ccc12` it is 27.2% (inactive); for `O=[N+]([O-])c1ccc(S(=O)Cc2ccccc2)c([N+](=O)[O-])c1` (centres undefined) it is 56.4% (inactive) and -7.5% (active).
In the case of `O=C1CNC(c2ccccc2)C(c2ccccc2)N1` (centres undefined) it was 106% (inactive); in that of `CCCCCn1ncc(-c2c(O)c(O)cc3c(O)c(-c4c(C)cc5c(-c6cnn(CCCCC)n6)c(O)c(O)cc5c4O)c(C)cc23)n1`, -22.3% (active); in that of `CSC1=NC(=Nc2c(C)cccc2C)C2(CCC(C(C)(C)C)CC2)N1c1ccc(Cl)cc1` (centres undefined), 53.4% (inactive).
`Cn1c(=O)c2[nH]c(CCCCC(=O)O)nc2n(C)c1=O`: the growth was 60.6% (inactive).
The figure for `CCCC1CCC(O)(C(C)(O)C(=O)NC2C(=O)N3NCCCC3C(=O)N(O)C(C)C(=O)N3NCCCC3C(=O)N3NCC(O)CC3C(=O)NC(C)C(=O)OC2C(C)C)OC1CC` (centres undefined) is -91.3% (active); for `COc1ccc(Nc2ncccc2C(=O)NCc2cn(Cc3cccc(Oc4ccccc4)c3)nn2)c(OC)c1` it is 18.9% (inactive).
The figure for `Cc1cc(N(CCCNc2ccnc3cc(Cl)ccc23)Cc2ccc3c(c2)OCO3)nc(N2CCOCC2)n1` is -69.7% (active).
Regarding `Oc1ccc(Cn2cc3c(c2-c2ccccc2)CCc2cnoc2-3)cc1`, the growth is 93.8% (inactive).
The figure for `N#CC1=C(c2ccc(Cl)cc2)Nc2c(c(-c3ccc(Cl)cc3)nn2-c2ccccc2)C12C(=O)Nc1ccc(Cl)cc12` (centres undefined) is 15.2% (inactive); for `Cc1cc(N2CCCC2)nc(N(CCNc2ccnc3cc(Cl)ccc23)Cc2ccco2)n1` it is -52.8% (active).
The figure for `C=C(C)[C@@H]1CC[C@]2(COCCC#N)CC[C@]3(C)[C@H](CC[C@@H]4[C@@]5(C)Cc6c([nH]c7ccccc67)C(C)(C)[C@@H]5CC[C@]43C)[C@@H]12` is 101% (inactive); for `COC12C=C/C(=C(/C(=O)OCc3ccncc3)C(=O)CCCCCCCCC3(OC)C=C/C(=C(/C(=O)OCc4ccncc4)C(=O)CCCCCCCC1)O3)O2` it is -22.9% (active); for `O=C(/C=C/c1ccc(F)cc1)c1ccc(Nc2nc(NCCO)nc(Nc3ccc(Cl)cc3)n2)cc1` it is 98.6% (inactive).
The figure for `COc1ccc(-n2nnc(C(=O)NCCc3c[nH]c4ccc(F)cc34)c2C)cc1` is 86.9% (inactive).
Turning to `O=C1NC(=O)C2(CCc3ccccc32)N1` (centres undefined), the growth is 93.7% (inactive) and 106% (inactive).
The figure for `CCOC(=O)C(C#N)=C1CCN(C)CC1` is 113% (inactive); for `CCN1CCN(CCC(=O)Nc2cccc(-n3cc(-c4ccncc4)c(-c4ccc(Cl)c(OC)c4)n3)c2)CC1` it is -42.1% (active); for `COc1cc(C2NC(=O)c3ccccc3N2)ccc1OCCCCCOc1c(OC)cc(C2=NOC(c3cc(OC)c(OC)c(OC)c3)C2)cc1OC` (centres undefined) it is 68.3% (inactive).
The figure for `N#Cc1c2c(nn(-c3ccccc3)c1=O)C(O)=C([N+](=O)[O-])C(c1ccccc1)C2` (centres undefined) is 58.5% (inactive).
`CN[C@@]12CC3(C=CC(=O)C=C3)O[C@]1(Cc1ccc(OC)cc1)N(C)C(=O)N2`: the growth was 0.452% (active).
For the compound `C=CCc1cc(C(C)=O)cc(OC)c1O`, the growth was 71.1% (inactive).
The figure for `CN(C)c1ccc(Nc2cc(-c3cccc(OC(F)(F)F)c3)nc3ccc(N4CCCC4)cc23)cc1` is -15.6% (active); for `COc1cc(C(=O)/C=C/c2c[nH]c3ccccc23)cc(OC)c1OC` it is -12% (active); for `NC(=O)c1ccc[n+]([C@@H]2O[C@H](COP(=O)([O-])OP(=O)(O)OC[C@H]3O[C@@H](n4cnc5c(N)ncnc54)[C@H](O)[C@@H]3O)[C@@H](O)[C@H]2O)c1` it is 109% (inactive).
The figure for `CC(C)(C)c1ccc(O)c(CNC2CCCCC2)c1` is 74.8% (inactive) and 77.1% (inactive); for `CCc1cccc(CC)c1NC(=O)c1sc2nc3c(cc2c1N)CCCC3` it is 41% (inactive).
In the case of `Cc1ccc(-c2nc3nc(-c4ccc(F)cc4)nc(N4CCNCC4)c3o2)cc1` it was -69.1% (active).
In the case of `COc1cc2c(cc1OC)N(CCO)C1=C(C(=O)OC1)C2c1ccc(Cl)c(Cl)c1` (centres undefined), the growth is 93.4% (inactive).
Turning to `O=C1C(=O)c2ccccc2C(O)=C1CC=C(Cl)Cl`, the growth was 31.3% (inactive) and 44.6% (inactive).
In the case of `COc1cc(/C=C2/C=C(c3ccccc3)N(CCc3ccc(S(N)(=O)=O)cc3)C2=O)cc(OC)c1OC` it was 86.7% (inactive); in that of `O=c1[nH]c(=S)[nH]c(=O)n1Cc1cccc2ccccc12`, 101% (inactive).
The figure for `Cc1c2c(cn1Cc1ccccc1)CCc1cn[nH]c1-2` is 90.6% (inactive).
In the case of `CCOC(=O)N1C/C(=C/c2ccc(OC)cc2)C(=O)/C(=C/c2ccc(OC)cc2)C1` it was 16.7% (inactive).
Consider `Oc1cccc(Nc2nccc(-c3ccc4ccccc4c3)n2)c1`, for which the growth was 0.229% (active).
